Measurements: PubChem BioAssay (NCI)
This is part of a sample that, as a whole, favours compounds with a hit. Of some 83,000 tested, about 20% had one in any assay.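 Single-concentration screen, 48 h exposure, 96-well plates. Endpoint: percent growth. Below 10 = active.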 Activity calls are given as the source filed them.

What was measured:
Experiment in all cases: NCI-60 one-dose screen, 48 h (100 = growth as untreated, 0 = no growth, -100 = all killed)
Settings in all cases: 10 µM unless noted
[1] = tested on: NCI-H23 lung
[2] = tested on: NCI-H226 lung
[3] = tested on: NCI-H322M lung
[4] = tested on: HOP-62 NSCLC
[5] = tested on: NCI-H460 lung
[6] = tested on: HOP-92 NSCLC
[7] = tested on: NCI-H522 lung
[8] = tested on: A549/ATCC NSCLC
[9] = tested on: 786-0 renal
[10] = tested on: COLO 205 colon
[11] = tested on: DU-145 prostate
[12] = tested on: K-562 leukemia
[13] = tested on: MALME-3M melanoma
[14] = tested on: MDA-MB-231 breast
[15] = tested on: RXF 393 renal
[16] = tested on: SF-268 CNS
[17] = tested on: SF-295 CNS
[18] = tested on: SF-539 CNS
[19] = tested on: UACC-257 melanoma
[20] = tested on: M14 melanoma

Measured: growth

O=C(Nc1ccc(F)cc1)Nc1nc2ccc([N+](=O)[O-])cc2s1
inactive: [11] 24.2% | [16] 18%
active: [1] -11.8% | [2] 1.42% | [3] 7.52% | [4] -0.8% | [5] -3.01% | [6] -3.56% | [7] -23.7% | [8] 6.83% | [9] 1.6% | [10] -77.5% | [12] 6.19% | [13] -17.9% | [14] -2.3% | [15] -14.9% | [17] -46% | [18] 7.13% | [19] -12.8% | [20] -3.58%

Cc1ccc(/C=C/C(=O)c2ccc(S(=O)(=O)NCCNc3nc(N(C)C)nc(N4CCOCC4)n3)cc2)cc1
active: [12] 6.8%
inactive: [1] 95% | [2] 91.7% | [3] 93.7% | [4] 114% | [5] 103% | [6] 93.2% | [7] 72.3% | [8] 80.4% | [9] 73% | [10] 114% | [11] 95.3% | [13] 108% | [14] 85% | [15] 85% | [16] 79.6% | [17] 94.4% | [18] 81.7% | [19] 85.7% | [20] 95.5%

CCCCNc1ccc2c3c(cccc13)C(=O)N(NCC(O)COc1ccc3c(C)cc(=O)oc3c1)C2=O (stereo not given)
inactive: [1] 87.4% | [2] 87.5% | [3] 91% | [4] 97% | [5] 92.6% | [6] 78.2% | [7] 83.2% | [8] 87% | [9] 101% | [10] 92.2% | [11] 89.2% | [12] 75.8% | [13] 110% | [14] 81.4% | [15] 91.6% | [16] 79.6% | [17] 95.5% | [18] 91.8% | [19] 106% | [20] 90.6%

COc1ccc(N=Nc2c(N)nn3c(N)c(C#N)c(-c4ccc(F)cc4)nc23)cc1
active: [6] -3.02% | [14] -9.82% | [18] -5.21%
inactive: [1] 39.7% | [2] 55% | [3] 77% | [4] 59.6% | [5] 61.1% | [7] 40.7% | [8] 86.8% | [9] 32% | [10] 105% | [11] 58.8% | [12] 68.6% | [13] 48.7% | [15] 35.1% | [16] 61.2% | [17] 63% | [19] 105% | [20] 80.2%

CCC(=O)c1cc(C(=O)OC)c2ccc3c4ccccc4ccc3n12
inactive: [1] 85.2% | [2] 50.4% | [3] 93.5% | [4] 65.4% | [5] 26.1% | [6] 88.7% | [7] 102% | [8] 67.9% | [9] 66.8% | [10] 80.5% | [11] 93.5% | [12] 91.5% | [13] 71.9% | [14] 69.9% | [15] 82.1% | [16] 89.3% | [17] 77.6% | [18] 88.2% | [19] 99.7% | [20] 105%

Clc1ccc(-c2nc3ccc(-c4nnc(SCc5ccccc5)o4)cc3[nH]2)cc1
inactive: [1] 18.3% | [2] 40.3% | [3] 27.6% | [5] 41.4% | [6] 48% | [7] 10.3% | [8] 34.9% | [9] 24.6% | [10] 55.3% | [11] 54.9% | [12] 36.7% | [13] 29.4% | [16] 60% | [19] 62.2% | [20] 67.9%
active: [4] 9.18% | [14] -11.9% | [15] -4.87% | [17] -73.4% | [18] -28%

COc1c2c(c(Br)c3c1C(CCc1ccccc1)N(C)CC3)OCO2 (stereo not given)
active: [18] -8.69%
inactive: [1] 16.4% | [2] 51.7% | [3] 38.5% | [4] 68.2% | [5] 23.5% | [6] 22.6% | [7] 56.9% | [8] 45.9% | [9] 47.6% | [10] 29.6% | [11] 56.7% | [12] 28.1% | [13] 63.7% | [14] 39.9% | [15] 72.9% | [16] 45.7% | [17] 40.6% | [19] 64.9% | [20] 29%

CCCn1c(NC(=O)c2cccc(C(N)=O)c2)nc2cc(CN3CCCCC3)ccc21
active: [9] 9.97%
inactive: [1] 88.1% | [2] 101% | [3] 92% | [4] 95.8% | [5] 101% | [6] 84.8% | [7] 83.1% | [8] 95.7% | [10] 88.7% | [11] 103% | [12] 72.3% | [13] 98% | [14] 142% | [15] 64.5% | [16] 111% | [17] 107% | [18] 107% | [19] 113% | [20] 13.8%
